Reference: PubChem BioAssay AID1851 (National Center for Advancing Translational Sciences (NCATS), 2009)
Among all 16,000 compounds or so, about 5,100 (32%) were called active. About 25% were inconclusive and are not listed. The list shows a part of the results. A number with no mark means an inactive call. The call rests on the fitted dose curve; in most records, active means well fitted curve in the direction sought with a large enough effect; inconclusive means small, poorly fitted or top-dose-only effect, or effect the other way; inactive means no such curve, though single readings can be large or run the other way.

biological target: Cytochrome P450 3A4 (Homo sapiens) (UniProt P08684); experiment: Cytochrome panel assay with activity outcomes; settings: recombinant CYP, pro-luciferin dealkylation, luminescence, p450-cyp3a4; series mostly up to 57.1 µM
On the % scale 0 is the no-effect control and ±100 the full control effect.

Cytochrome P450 3A4 (Homo sapiens), sequence (P08684 whole entry, looked up): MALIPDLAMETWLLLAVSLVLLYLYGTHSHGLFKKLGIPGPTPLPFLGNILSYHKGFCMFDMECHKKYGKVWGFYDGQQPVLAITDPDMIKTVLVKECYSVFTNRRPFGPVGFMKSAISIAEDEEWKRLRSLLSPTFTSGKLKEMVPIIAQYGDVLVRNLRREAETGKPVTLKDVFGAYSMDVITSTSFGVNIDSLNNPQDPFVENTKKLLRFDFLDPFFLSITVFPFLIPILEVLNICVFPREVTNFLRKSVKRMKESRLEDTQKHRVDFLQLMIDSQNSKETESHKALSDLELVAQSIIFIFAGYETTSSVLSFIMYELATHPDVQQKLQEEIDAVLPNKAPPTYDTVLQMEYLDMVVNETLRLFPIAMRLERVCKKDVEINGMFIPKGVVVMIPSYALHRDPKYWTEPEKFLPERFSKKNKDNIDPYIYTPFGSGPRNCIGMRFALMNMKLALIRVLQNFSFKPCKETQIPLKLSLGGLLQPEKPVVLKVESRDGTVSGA

**Q.** Which activity, negative = inhibition does the source give for CC(C)(C)c1ccc(OC(=O)Nc2ccc(O)c(C(=O)O)c2)cc1 here?
**A.** The activity, negative = inhibition was -11.3% [at 11.4 µM].

**Q.** How did the AC50 turn out when COc1ccc(NC(=O)CSc2nc3ccccc3c(=O)n2CCC(=O)N2CCCCC2)cc1 was run?
**A.** The AC50 was 2 µM (active).

**Q.** With Cc1ccc(OCC(=O)N2CCN(c3ccc([N+](=O)[O-])c(N4CCOCC4)c3)CC2)cc1 as the compound, how does the AC50 read?
**A.** Its AC50 is 7.08 µM (active).

**Q.** How did the AC50 turn out when C=C1CC[C@H](O)C/C1=C/C=C1\CCC[C@]2(C)[C@H]1CC[C@H]2[C@@H](C)/C=C\[C@@H](C)C(C)C was run?
**A.** Its AC50 is “inactive”.

**Q.** For O=C(NC(=S)N(Cc1ccccc1)Cc1ccccc1)c1ccccc1F, which AC50 is on record?
**A.** The AC50 was 15.8 µM (active).

**Q.** CCNc1ncc2nc(-c3ccc(OC)cc3)c(=O)n(Cc3ccc(F)cc3)c2n1 was tested. Which AC50 did it give?
**A.** Its AC50 is “inactive”.

**Q.** For O=C(Cc1ccccc1)NC1CCN(S(=O)(=O)c2ccc(C(=O)O)cc2)CC1, which AC50 is on record?
**A.** Its AC50 is “inactive”.

**Q.** For N=C(N)SCCc1cnc[nH]1, which AC50 is on record?
**A.** Its AC50 is 15.8 µM (active).

**Q.** Which AC50 does the source give for COc1ccc(CCN=CC2=C(O)CC(C)(C)CC2=O)cc1 here?
**A.** The AC50 was 14.1 µM (active).

**Q.** How did the AC50 turn out when CC(C)C(NS(=O)(=O)c1cccs1)C(=O)NCCN1CCN(c2ccccc2)CC1 (stereo not given) was run?
**A.** The AC50 was 5.01 µM (active).

**Q.** CN1CCN(c2cc(-c3ccccc3C(F)(F)F)ncn2)CC1 was tested. Which AC50 did it give?
**A.** The AC50 was “inactive”.

**Q.** Which AC50 does the source give for COc1ccc(C(=O)N2CCC[C@@]3(CCN(c4cccc(-c5ccccc5)c4)C3)C2)cc1 here?
**A.** The AC50 was 3.16 µM (active).

**Q.** How did the AC50 turn out when CCCCOc1ccc(S(=O)(=O)Nc2cccnc2)cc1 was run?
**A.** The AC50 was 2.51 µM (active).

**Q.** For COc1ccc(NC(=O)OC(C)C)cc1, which activity, negative = inhibition is on record?
**A.** The activity, negative = inhibition was -9.73% [at 2.29 µM].

**Q.** How did the AC50 turn out when CC(C)(C)n1nnnc1C(c1cccnc1)N(Cc1ccccc1)Cc1ccco1 (stereo not given) was run?
**A.** Its AC50 is 0.794 µM (active).

**Q.** Which AC50 does the source give for CN1CCN(c2ncc3nc(-c4ccccc4)c(=O)n(Cc4ccc(F)cc4)c3n2)CC1 here?
**A.** Its AC50 is “inactive”.

**Q.** For COc1ccc(OC)c2[nH]c(=O)c(CCNC(=O)c3ccc(S(=O)(=O)N4CCCC4)cc3)cc12, which AC50 is on record?
**A.** The AC50 was 15.8 µM (active).

**Q.** Which AC50 does the source give for COc1cnc(NS(=O)(=O)c2ccc(N)cc2)nc1 here?
**A.** The AC50 was “inactive”.

**Q.** How did the AC50 turn out when O=C(c1cc(O)c(O)c([N+](=O)[O-])c1)c1ccccc1F was run?
**A.** The AC50 was 20 µM (active).

**Q.** C[C@H](NC(=O)c1ccc(Cl)c(Cl)c1)c1ccc(-c2ccccc2)cc1 was tested. Which activity, negative = inhibition did it give?
**A.** Its activity, negative = inhibition is -6.52% [at 11.4 µM].

**Q.** For CCOC(=O)c1cnc(SCCc2ccccc2)nc1N, which AC50 is on record?
**A.** Its AC50 is “inactive”.

**Q.** With Cc1ccc(C2=C(Cl)C(=O)C(c3ccc(C)cc3)=C(Cl)C2=O)cc1 as the compound, how does the activity, negative = inhibition read?
**A.** The activity, negative = inhibition was -1.66% [at 11.4 µM].

**Q.** CN(C)c1ncc2ncc(=O)n(C)c2n1 was tested. Which AC50 did it give?
**A.** The AC50 was “inactive”.

**Q.** With CCOC(=O)c1c(C)oc2c1cc(O)c1ccccc12 as the compound, how does the AC50 read?
**A.** Its AC50 is 14.1 µM (active).

**Q.** For CN1CCN2c3ncccc3Cc3ccccc3C2C1 (stereo not given), which AC50 is on record?
**A.** The AC50 was “inactive”.

**Q.** For O=C(c1cccc(F)c1)N1CCC2(CCCN(Cc3ccccc3)C2)CC1, which AC50 is on record?
**A.** Its AC50 is “inactive”.

**Q.** For CC(C)(C)NS(=O)(=O)c1ccc(NC(=O)C(Sc2ccccc2)c2ccccc2)cc1 (stereo not given), which AC50 is on record?
**A.** Its AC50 is 14.1 µM (active).

**Q.** O=c1c(-c2ccccc2)nc2cncnc2n1-c1ccccc1 was tested. Which AC50 did it give?
**A.** Its AC50 is “inactive”.

**Q.** With CS(=O)(=O)c1ccccc1-c1nc(-c2cc(C(F)(F)F)cc(C(F)(F)F)c2)no1 as the compound, how does the activity, negative = inhibition read?
**A.** The activity, negative = inhibition was 4.25% [at 2.29 µM].

**Q.** How did the AC50 turn out when COc1nc(C)nc(Cl)c1NC1=NCCN1 was run?
**A.** Its AC50 is “inactive”.
